# Source: PubChem BioAssay (National Center for Advancing Translational Sciences (NCATS))
# Rows were chosen to be rich in hits. Some 0.41% of all compounds tested hit in one or more screens of this group.
# GAA glycogen: GAA glycogen-cleavage inhibition or activation; P10253; recombinant GAA, glycogen substrate, Amplex Red glucose oxidase fluorescence; Potency, µM (highest dose often 76.4 µM), hits mostly inhibitors; 300,000 compounds, 0.38% hits; AID 2100;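 note: the screen sought inhibitors and activators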
#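 Recombinant human alpha-glucosidase (4 nM final) hydrolysed bovine liver glycogen (30 ug) for 40 min at 37 C in pH 5.0 citrate/phosphate with 0.01% Tween-20. Released glucose detected by glucose oxidase/Amplex Red, Ex 573/Em 610 nm. Compounds up to 77 uM; AC50 from Hill fits.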
# GLA inh pH 4.5: inhibitors of human alpha-galactosidase A at pH 4.5 | 230,000 tested, under 10 active | purified enzyme, 4-MU-alpha-Gal fluorescence, pH 4.5 | P06280 | activity change, negative = inhibition, % at 105 µM | AID 1467
# Target sequence (P06280 whole entry, looked up): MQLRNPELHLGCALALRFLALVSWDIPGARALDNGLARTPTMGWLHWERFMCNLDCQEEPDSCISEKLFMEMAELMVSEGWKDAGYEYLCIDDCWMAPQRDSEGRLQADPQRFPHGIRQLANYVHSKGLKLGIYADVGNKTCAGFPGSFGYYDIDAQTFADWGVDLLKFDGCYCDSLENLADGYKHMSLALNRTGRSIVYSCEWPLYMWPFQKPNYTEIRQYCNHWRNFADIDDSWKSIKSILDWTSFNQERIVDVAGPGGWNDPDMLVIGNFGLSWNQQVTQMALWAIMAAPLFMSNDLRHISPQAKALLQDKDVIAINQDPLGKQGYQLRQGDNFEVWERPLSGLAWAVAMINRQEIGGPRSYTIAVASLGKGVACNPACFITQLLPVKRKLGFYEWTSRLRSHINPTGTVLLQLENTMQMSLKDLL
# aGlu spleen mod: inhibitors or activators of human alpha-glucosidase in spleen homogenate. P10253. human spleen homogenate, 4-MU-alpha-glucoside fluorescence. Potency, µM (highest dose often 79.9 µM), hits mostly inhibitors. 240,000 compounds, 0.006% hits. AID 2112
#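 AC50 values come from Hill-equation fits of concentration-response data, normalized to no-enzyme and full-activity controls. Enzyme source: 1 ug human spleen homogenate; 1 mM fluorogenic 4-MU glucoside, pH 5.0 citrate buffer, 37 C, 40 min.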
# GAA inhib: alpha-glucosidase (human) inhibition | P10253 | purified human GAA, 4-MU-alpha-glucoside fluorescence | Potency, µM (highest dose often 76.9 µM), hits mostly inhibitors | 200,000 compounds, 0.005% hits
#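 Compounds are titrated up to 77 uM against 4 nM human enzyme. Substrate 4-methylumbelliferyl-alpha-D-pyranoside (400 uM) reacts 20 min at room temperature in pH 5.0 buffer; liberated 4-methylumbelliferone is read at 440 nm.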
# GLA spleen mod: inhibits or activates alpha-galactosidase in human spleen homogenate; AID 2107; P06280; Potency, µM (top dose mostly 80 µM), most hits filed as inhibitors; 240,000 compounds, 0.008% hits; human spleen homogenate, 4MU-alpha-Gal fluorescence, 40 min
#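 Fluorogenic readout (Ex 365/Em 440 nm) of 4-methylumbelliferone released from 1 mM 4-MU-alpha-galactoside by spleen homogenate, 40 min at 37C, pH 5.0. Data normalized to no-enzyme and enzyme controls; Hill-equation AC50 from compound titrations.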
# N370S GC mod: N370S glucocerebrosidase modulation, Gaucher chaperone candidate; P04062; N370S GC spleen homogenate, 4MU-glucoside fluorescence; Potency, µM (highest dose often 59.4 µM), most hits filed as inhibitors; 330,000 compounds, 0.092% hits; AID 2101
# A number is an active result; – = inactive; ? = inconclusive; · = no result shown; [ ] = another dose, or the depositor's remark. Calls come from the whole dose curve; as a rule, active = well fitted curve in the direction sought with a large enough effect; inconclusive = small, poorly fitted or top-dose-only effect, or another doubt; inactive = no such curve, though single readings can be large; an effect the other way counts as inactive or inconclusive.
SMILES,GAA glycogen,GLA inh pH 4.5,aGlu spleen mod,GAA inhib,GLA spleen mod,N370S GC mod
CC(=O)NNc1nc2ccccc2s1,8.91µM,–,–,–,–,–
CCOC(=O)c1c(NC(=O)C(C)Sc2cn(CCNC(=O)c3ccccc3OC)c3ccccc23)sc2c1CCC2 (stereo not drawn),–,·,·,·,·,·
COc1cc(/C=N/NC(=O)C(=O)/C=C2\NC(C)(C)Cc3ccccc32)ccc1O,35µM,–,–,·,–,–
CCOC(=O)CNc1c(-c2ccc(O)cc2)nc2ccccn12,35µM,–,–,–,–,–
O=C(Nc1ccc(N2CCOCC2)c2nonc12)C1CCCC1,–,–,–,–,–,–
O=C(N/N=C/c1ccc(O)c(O)c1)N/N=C/c1ccc(O)c(O)c1,1.4µM,·,·,·,·,–
COc1cccc(/C=N/Nc2nc3ccccc3[nH]2)c1O,?,–,–,·,–,–
O=C(C1=C[C@@H](c2ccc(Br)cc2)C[C@@H](OCc2ccc(CO)cc2)O1)N1CCN(Cc2ccccc2)CC1,–,–,–,·,–,14µM
COc1cc(OC)c(NC(=O)Cn2cnc3c(nc4n3CCCCC4)c2=O)cc1Cl,–,·,·,·,·,·
COc1ccc(Cn2nnnc2C(c2cccs2)N2CCN(c3ccccc3)CC2)cc1 (stereo not drawn),–,–,–,–,–,–[2.35 µM]
Cc1c(CNCCc2ccc(S(N)(=O)=O)cc2)c(C(=O)O)c(C)n1Cc1ccc(Cl)cc1,50.1µM,·,·,·,·,·
CNC(=O)c1c(NC(=O)c2ccco2)sc2c1CCCC2,–,·,·,·,·,–
Cc1cccc(-c2noc(-c3ccc(NCc4cccnc4)c([N+](=O)[O-])c3)n2)c1,–,·,·,·,·,·
Cc1ccc(NS(=O)(=O)c2ccc(N3CCN(c4ccc(O)cc4)CC3)c([N+](=O)[O-])c2)c(C)c1,?,–,–,–,–,14µM
COCCNC(=S)N/N=C/c1ccc(N2CCOCC2)cc1,?,–,–,–,–,–
O=C(Cn1ncc2ccsc2c1=O)N1CCN(c2ccccc2F)CC1,–,·,·,·,·,·
Brc1csc(/C=N/Nc2nc3ccccc3s2)c1,?,–,–,–,–,–
CC1(C)CC(=O)C2=C(C1)NC1=C(C(=O)c3ccccc31)C2c1ccccc1 (stereo not drawn),–,–,–,–,–,?
Cc1ccc2nc(-c3ccc(N4C(=O)CC(N5CCN(CCO)CC5)C4=O)cc3)sc2c1 (stereo not drawn),–,–,–,–,–,17.8µM
Cc1ccc2oc(=O)c(/C=C(\O)c3ccco3)nc2c1,?,–,–,·,–,–
Cc1nonc1C(=O)N/N=C/c1ccc(O)c(O)c1,7.9µM,–,–,–,–,–
COc1ccc(Nc2nc(-c3ccccc3)nc3ccccc23)cc1S(=O)(=O)N1CCOCC1,–,–,–,·,–,14.1µM
O=C(Nc1ccc(Cl)cc1)c1cc2c(-c3ccccc3)nn(-c3ccccc3)c2s1,–,·,·,·,·,·
CCc1cccc(NC(=O)Nc2cccs2)c1,28.2µM,–,–,–,–,–
CCN1CCN(CC(=O)N2CCCC(C(=O)c3ccc(Oc4ccccc4)cc3)C2)CC1 (stereo not drawn),7.9µM,–,–,–,–,?
SMILES,GAA glycogen,GLA inh pH 4.5,aGlu spleen mod,GAA inhib,GLA spleen mod,N370S GC mod
O=C(CCSc1ccccc1)N1CCN(c2ccccc2)CC1,–,–,–,–,–,–
O=C(NNc1ccc(-c2csnn2)cc1)c1ccccc1C(F)(F)F,9.9µM,–,–,–,–,–
C/C(=N\Nc1nc2ccccc2[nH]1)c1ccc2c(c1)OCCO2,50µM,–,–,–,–,–
O=C1/C(=C/c2ccc(O)c(O)c2)Oc2cc(O)ccc21,22µM,–,–,·,–,–
Cc1cccc(C(=O)NC2(C(F)(F)F)N=C(c3ccccc3)N(Cc3ccccc3)C2=O)c1 (stereo not drawn),–,·,·,·,·,·
O=C(CCc1ccc(O)cc1)NNC(=S)NCCc1ccccc1,?,–,–,–,–,–
O=C(Nc1nnc(N2CCCCCC2)s1)Nc1cc(F)ccc1F,–,·,·,·,·,·
CCOC(=O)CSc1nc2ccc(NC(=O)COc3ccccc3C)cc2s1,–,·,·,·,·,·
CC(C)[C@@H](CC(=O)N[C@@H]1CCCC[C@H]1C(=O)N[C@H](CC(=O)N[C@@H](CCC(=O)O)CC(=O)O)Cc1c[nH]c2ccccc12)NC(=O)C[C@H](Cc1c[nH]c2ccccc12)NC(=O)[C@@H]1CNCC[C@H]1N,·,–,–,·,–,–
COc1ccc(NCC(=O)Nc2ccc(Br)cc2F)c(OC)c1,40µM,–,–,–,–,–
Cc1ccccc1OCCn1cc(/C(N)=N/O)c2ccccc21,32µM,–,–,–,–,·
CC1=NNC(=O)C1C(c1ccccc1)C1C(=O)NN=C1C (stereo not drawn),13µM,–,–,?,–,–
CN(C)c1ccc(NC(=O)N2CCOCC2)cc1,12.6µM,–,–,–,–,–
